{"source": "PubChem BioAssay (Tox21)", "note": "Values without a mark were called inactive. Calls of active or inactive are those of the source. Calls come from the whole dose curve; as a rule, active = well fitted curve in the direction sought with a large enough effect in the repeat runs; inconclusive = weak or mixed curves; inactive = flat fitted curve, though single readings scatter. % is set by controls: 0 for no effect and ±100 for the full control effect."}
{"test": "qHTS assay to test for compound auto fluorescence at 535 nm (green) in HEK293 cells (AID 720680)", "settings": "green autofluorescence 485/535 nm; series mostly up to 91.3 µM; fluorescence, % of fluorescein: at the top concentration"}
{"compound": "CCC(CC)CO", "fluorescence, % of fluorescein": "-0.273%"}
{"compound": "CC1COc2ccccc2N1", "note": "(stereo not given)", "fluorescence, % of fluorescein": "-0.0433%"}
{"compound": "NCCS", "outcome": "inactive"}
{"compound": "CC(C)(C)OC(=O)c1ccc(O)cc1", "fluorescence, % of fluorescein": "-0.0273%"}
{"compound": "CC(C)OC(=O)CCCCC(=O)OC(C)C", "fluorescence, % of fluorescein": "-0.0228%"}
{"compound": "CC(C)CC(=O)O", "fluorescence, % of fluorescein": "-0.153%"}
{"compound": "CCCCCCCCC1CCC(=O)O1", "note": "(stereo not given)", "fluorescence, % of fluorescein": "-0.0347%"}
{"compound": "Cc1cccc2nccnc12", "fluorescence, % of fluorescein": "-0.0424%"}
{"compound": "CCCCCOC(=O)CCC", "fluorescence, % of fluorescein": "-0.0328%"}
{"compound": "CN1C(C)(C)CCCC1(C)C", "fluorescence, % of fluorescein": "0.0197% [at 46 µM]"}
{"compound": "C[C@@H]1O[C@@H](O[C@@H]2[C@@H](O)[C@H](OCCc3ccc(O)c(O)c3)O[C@H](CO[C@@H]3O[C@H](CO)[C@@H](O)[C@H](O)[C@H]3O)[C@H]2OC(=O)/C=C/c2ccc(O)c(O)c2)[C@H](O)[C@H](O)[C@H]1O", "fluorescence, % of fluorescein": "-0.0303%"}
{"compound": "CCCCCCOc1ccccc1C(N)=O", "fluorescence, % of fluorescein": "0.0684% [at 46 µM]"}
{"compound": "O=C(O)C(=O)Cc1ccccc1", "fluorescence, % of fluorescein": "0.0614%"}
{"compound": "O=C(NCCN1CCOCC1)c1ccc(Cl)cc1", "outcome": "inactive"}
{"compound": "Nc1ncnc(Nc2ccccc2)n1", "fluorescence, % of fluorescein": "0.0109% [at 46 µM]"}
{"compound": "C=C(C)C(=O)OCC(C)(C)COC(=O)C(=C)C", "fluorescence, % of fluorescein": "0.0226%"}
{"compound": "BrCc1cccc(Oc2ccccc2)c1", "fluorescence, % of fluorescein": "0.0174%"}
{"compound": "c1ccc2nccnc2c1", "fluorescence, % of fluorescein": "0.034% [at 95.7 µM]"}
{"compound": "COc1ccc(Br)c(C)c1", "fluorescence, % of fluorescein": "-0.127%"}
{"compound": "COC(=O)C1CC(=O)C(C(=O)OC)CC1=O", "note": "(stereo not given)", "fluorescence, % of fluorescein": "-0.0599% [at 3.72 µM]"}
{"compound": "CCOC(=O)CC(=O)c1ccccc1", "fluorescence, % of fluorescein": "-0.059%"}
{"compound": "Cc1c(I)c(=O)n(-c2ccccc2)n1C", "fluorescence, % of fluorescein": "-0.0025% [at 46 µM]"}
{"compound": "COc1ccc(S(=O)(=O)N2c3ccc(Cl)cc3[C@@](O)(c3ccccc3Cl)[C@H]2C(=O)N2CCC[C@@H]2C(N)=O)cc1OC", "fluorescence, % of fluorescein": "0.0109% [at 46 µM]"}
{"compound": "O=C1c2ccccc2C(=O)C1c1ccccc1", "fluorescence, % of fluorescein": "-0.0324% [at 18.6 µM]"}
{"compound": "BrCCCCCBr", "fluorescence, % of fluorescein": "0.0614% [at 95.7 µM]"}
{"compound": "CC(C)C[C@H](NC(=O)CNC(=O)[C@H](Cc1ccc(O)cc1)NC(=O)[C@H](CO)NC(=O)[C@H](Cc1c[nH]c2ccccc12)NC(=O)[C@H](Cc1cnc[nH]1)NC(=O)[C@@H]1CCC(=O)N1)C(=O)N[C@@H](CCCN=C(N)N)C(=O)N1CCC[C@H]1C(=O)NCC(N)=O", "note": "(stereo in doubt)", "fluorescence, % of fluorescein": "0.0822% [at 46 µM]"}
{"compound": "CN(CCOc1ccc(NS(C)(=O)=O)cc1)CCc1ccc(NS(C)(=O)=O)cc1", "fluorescence, % of fluorescein": "-0.0514% [at 46 µM]"}
{"compound": "O=C(c1ccc(O)cc1)c1ccc(O)c(O)c1O", "fluorescence, % of fluorescein": "0.006%"}
{"compound": "O=C(O)c1cc(Br)c(O)c(Br)c1", "fluorescence, % of fluorescein": "-0.0905%"}
{"compound": "O=C1c2ccccc2C(=O)N1CCl", "fluorescence, % of fluorescein": "0.117%"}
{"compound": "NCCN1CCOCC1", "fluorescence, % of fluorescein": "0.0396%"}
{"compound": "Nc1ccc(S(=O)(=O)Nc2ccc(Cl)nn2)cc1", "outcome": "inactive"}
{"compound": "C=COCCOCCOCCOC=C", "fluorescence, % of fluorescein": "-0.0321%"}
{"compound": "OCCN(CCO)c1cccc(Cl)c1", "fluorescence, % of fluorescein": "0.0394%"}
{"compound": "CCOc1cc([N+](=O)[O-])c(OCC)cc1N1CCOCC1", "fluorescence, % of fluorescein": "0.0459%"}
